Source: PubChem BioAssay
The source made the active and inactive calls. Unless noted, the rule behind the calls is not given here.

Columns and labels:
[1] = HepG2 liver cancer cell viability effects, profiling panel, resazurin fluorescence, 24 h, PK04 Diversity Set (AID 1172); settings: higher = more signal
[2] = basal S. cerevisiae growth modulation, no modifier, primary screen, OD600, strain BY4716, 24 h, basal condition (AID 1173); settings: OD600, 24 h, higher = more signal, called active from +8 up or from −8 down
[3] = MM1S myeloma cell viability, profiling panel, resazurin fluorescence, basal, 24 h, PK04 Diversity Set (AID 1174); settings: higher = more signal, called active from +8 up or from −8 down;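 note: MM1S multiple myeloma cell line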
[4] = target: Dihydroorotate dehydrogenase (quinone), mitochondrial (Plasmodium falciparum (isolate 3D7)) (UniProt Q08210); test: PfDHODH enzyme inhibitors, primary screen, biochemical, C-terminal His tag, absorbance 600 nm (AID 1175); settings: DCIP absorbance 600 nm, higher = more signal, called active from +8 up or from −8 down;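 note: recombinant parasite enzyme with a five histidine tag at its C terminus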
Dihydroorotate dehydrogenase (quinone), mitochondrial (Plasmodium falciparum (isolate 3D7)), sequence (Q08210 whole entry, looked up): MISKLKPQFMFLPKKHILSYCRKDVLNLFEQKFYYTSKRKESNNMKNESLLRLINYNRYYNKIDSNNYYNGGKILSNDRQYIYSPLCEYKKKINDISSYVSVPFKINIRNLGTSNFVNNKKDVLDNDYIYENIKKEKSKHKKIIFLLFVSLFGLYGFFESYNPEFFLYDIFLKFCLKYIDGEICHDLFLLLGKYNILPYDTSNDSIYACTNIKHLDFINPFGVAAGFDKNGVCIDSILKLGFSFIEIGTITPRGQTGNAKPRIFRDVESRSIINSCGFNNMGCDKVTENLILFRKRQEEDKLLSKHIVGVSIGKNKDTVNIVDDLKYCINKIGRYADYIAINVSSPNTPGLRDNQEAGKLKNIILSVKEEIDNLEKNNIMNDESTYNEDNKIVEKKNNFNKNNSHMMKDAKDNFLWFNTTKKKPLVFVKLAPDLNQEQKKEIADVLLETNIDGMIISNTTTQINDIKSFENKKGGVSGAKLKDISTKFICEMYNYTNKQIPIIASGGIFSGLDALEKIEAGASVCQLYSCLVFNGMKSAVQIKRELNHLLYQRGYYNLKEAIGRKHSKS

[5] = P. aeruginosa biofilm formation inhibitors, primary screen, strain PAO1, LB-PBS medium, absorbance 600 nm (AID 1176); settings: P. aeruginosa PAO1 growth/biofilm, A600, 12 h; higher = more signal
[6] = S. cerevisiae RM11-1a growth modifiers, primary screen, strain RM11-1a, OD600, basal, 24 h (AID 1177); settings: OD600, 24 h, higher = more signal, called active from +8 up or from −8 down;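 note: cultures grown under basal conditions with no added stressor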
[7] = E. coli acrAB mutant growth effects, primary screen, E. coli filamentation inducers, strain DRC39, OD650, 24 h (AID 1178); settings: higher = more signal, called active from +8 up or from −8 down;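 note: growth measured as culture turbidity by optical density at 650 nm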
[8] = E. coli acrAB mutant growth effects, primary screen, E. coli filamentation inducers, strain DRC39, OD650, 48 h (AID 1179);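 note: screen aims at cell division blockers that make cells filament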; settings: E. coli DRC39 delta-acrAB growth, higher = more signal, called active from +8 up or from −8 down
[9] = RPMI8226 myeloma cell viability, profiling panel, resazurin fluorescence, basal, 24 h, PK04 Diversity Set (AID 1180); settings: higher = more signal;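 note: RPMI8826 multiple myeloma cell line at 5000 cells per well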
[10] = target: E3 ubiquitin-protein ligase XIAP (Homo sapiens) (UniProt P98170); test: XIAP binders, primary screen, biophysical, small-molecule microarray, fluorescence 635 nm (AID 1181); settings: small-molecule microarray binding, higher = more signal;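 note: score merges 667 nm emission and signal to noise over triplicate slides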
E3 ubiquitin-protein ligase XIAP (Homo sapiens), sequence (P98170 whole entry, looked up): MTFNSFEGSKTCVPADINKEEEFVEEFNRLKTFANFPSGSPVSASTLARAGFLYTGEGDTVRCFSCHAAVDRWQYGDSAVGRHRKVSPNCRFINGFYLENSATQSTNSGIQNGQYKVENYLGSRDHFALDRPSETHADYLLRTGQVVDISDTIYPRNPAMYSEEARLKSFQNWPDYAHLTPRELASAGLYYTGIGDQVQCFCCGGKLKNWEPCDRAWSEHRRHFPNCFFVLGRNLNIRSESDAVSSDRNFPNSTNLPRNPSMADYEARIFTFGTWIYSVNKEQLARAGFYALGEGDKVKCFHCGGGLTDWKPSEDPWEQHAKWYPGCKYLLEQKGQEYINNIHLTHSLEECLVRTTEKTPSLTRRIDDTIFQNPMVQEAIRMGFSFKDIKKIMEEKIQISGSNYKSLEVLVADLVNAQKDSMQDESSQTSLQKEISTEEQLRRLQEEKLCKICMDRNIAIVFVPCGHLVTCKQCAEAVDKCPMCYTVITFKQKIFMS

[11] = tested on: XIP peptide (Xip251-270) binding; test: small-molecule binders of XIP peptide, primary screen, biochemical, small-molecule microarray, fluorescence 635/667 nm, 0.1 µg/mL protein (AID 1182); settings: fluorescent protein binding, 635 nm, higher = more signal, called active from +8 up or from −8 down
XIP peptide (Xip251-270) = test: small-molecule binders of XIP peptide, primary screen, biochemical, small-molecule microarray, fluorescence 635/667 nm, 0.5 µg/mL protein (AID 1183); settings: small-molecule microarray binding, fluorescence 635 nm; higher = more signal
[12] = Plasmodium falciparum growth inhibition, primary screen, strain 3D7, DAPI fluorescence, 100 nL (AID 1184);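 note: parasites grown inside human red blood cells in medium with human serum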; settings: P. falciparum 3D7 growth, 3 d, higher = more signal
[13] = target: Homeobox protein Hox-A13 (Mus musculus) (UniProt Q62424); test: inhibitors of HoxA13-DNA binding, primary screen, biochemical, fluorescence polarization, labeled oligonucleotide (AID 1185); settings: 15 min, higher = more signal, called active from +8 up or from −8 down
Homeobox protein Hox-A13 (Mus musculus), sequence (Q62424 whole entry, looked up): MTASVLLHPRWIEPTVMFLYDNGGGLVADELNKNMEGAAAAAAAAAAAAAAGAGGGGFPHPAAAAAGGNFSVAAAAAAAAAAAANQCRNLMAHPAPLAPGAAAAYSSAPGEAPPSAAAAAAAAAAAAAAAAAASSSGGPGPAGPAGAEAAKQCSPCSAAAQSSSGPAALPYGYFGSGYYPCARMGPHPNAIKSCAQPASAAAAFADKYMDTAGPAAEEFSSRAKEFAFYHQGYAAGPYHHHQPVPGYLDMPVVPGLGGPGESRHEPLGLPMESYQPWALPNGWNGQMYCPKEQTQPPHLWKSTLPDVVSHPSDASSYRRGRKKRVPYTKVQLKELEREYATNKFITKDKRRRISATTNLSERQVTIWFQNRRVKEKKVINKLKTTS

[14] = inhibitors of hydroxyurea-induced Chk1 phosphorylation, primary screen, imaging, HeLa, phospho-Chk1 antibody, percent positive cells (AID 1186); settings: hydroxyurea-induced phospho-Chk1 immunofluorescence imaging, higher = more signal
[15] = inhibitors of hydroxyurea-induced Chk1 phosphorylation, primary screen, imaging, HeLa, phospho-Chk1 nuclear intensity (AID 1187); settings: hydroxyurea-induced phospho-Chk1 immunofluorescence imaging, higher = more signal

Row | SMILES | z-score [1] | z-score [2] | z-score [3] | composite z-score [4] | z-score [5] | z-score [6] | z-score [7] | z-score [8] | z-score [9] | composite z-score [10] | composite z-score [11] | composite z-score (XIP peptide (Xip251-270)) | z-score [12] | z-score [13] | z-score [14] | z-score [15]
1 | CCCCCC1=C2CNC(Cc3ccccc3)(C(=O)OC)C=C2C(C)C1=O (stereo not given) | -1.19 | 1.36 (inactive) | -1.79 (inactive) | -0.461 (inactive) | 0.026 (inactive) | 0.546 (inactive) | -0.767 (inactive) | -0.217 (inactive) | -1.5 | -0.138 | -0.186 (inactive) | 0.247 | -0.662 | -8.44 (active) | 1.14 (inactive) | 0.846 (inactive)
2 | CN(C)CCCCNC(=O)[C@H]1C[C@H]2C(=O)N3CCC[C@H]3C(=O)N2[C@H]1c1cccc(OCCO)c1 | -0.0329 | 0.949 (inactive) | 0.299 (inactive) | 0.483 (inactive) | 0.202 (inactive) | 1.76 (inactive) | -0.0332 (inactive) | -0.536 (inactive) | -0.116 | 0.906 | 0.683 (inactive) | 0.629 | 0.0172 | -3.86 (inactive) | -0.322 (inactive) | 0.0695 (inactive)
3 | CCOC(=O)C[C@H]1[C@H](OC(=O)Cc2ccc3c(c2)OCO3)[C@@H](NC(=O)c2ccc3ccccc3n2)c2cc(OCCCO)ccc2N1C(=O)Cc1ccc(OC)cc1 | 1.14 | -1.17 (inactive) | -0.175 (inactive) | -1.55 (inactive) | 0.477 (inactive) | -0.925 (inactive) | 1.12 (inactive) | 1.6 (inactive) | 0.29 | -0.232 | 0.322 (inactive) | 0.401 | -2.57 | -1.86 (inactive) | -0.192 (inactive) | 0.225 (inactive)
4 | COc1ccc([Si](C)(C)[C@H]2[C@H](CC(=O)N3Cc4ccccc4C[C@H]3CO)O[C@@]3(C(=O)N(C)c4ccccc43)[C@@H]2C)cc1 | -0.894 | -3.38 (inactive) | -1.97 (inactive) | -1.45 (inactive) | -0.695 (inactive) | 0.0745 (inactive) | -1.44 (inactive) | -1.38 (inactive) | -2.06 | 0.119 | 0.958 (inactive) | 0.808 | -2.63 | -5.59 (inactive) | 0.227 (inactive) | 0.169 (inactive)
5 | CC(C)C(=C=CC[C@H](O)c1ccccc1OCCO)C[C@H](O)COCc1ccccc1 | -0.0813 | -1.07 (inactive) | -0.271 (inactive) | -2.12 (inactive) | 0.731 (inactive) | -0.154 (inactive) | -0.145 (inactive) | -0.306 (inactive) | -0.921 | 0.17 | -0.182 (inactive) | 0.619 | -1.78 | -4.94 (inactive) | 0.233 (inactive) | -0.371 (inactive)
6 | O=C1C[C@]2(c3ccc([N+](=O)[O-])cc3)C(=O)N(C3CC3)c3cc(CO)ccc3[C@H]2N1C1CCCCC1 | 0.277 | 0.462 (inactive) | -0.0174 (inactive) | -3.75 (inactive) | 0.475 (inactive) | 0.3 (inactive) | 0.0977 (inactive) | 0.284 (inactive) | -0.34 | -0.0286 | -0.217 (inactive) | 0.205 | 1.47 | -1.16 (inactive) | -0.214 (inactive) | -0.771 (inactive)
7 | CC(C)NC(=O)[C@@H]1c2ccccc2C(=O)N(Cc2ccccc2C(F)(F)F)[C@H]1c1ccc(CO)cc1 | 0.994 | -0.249 (inactive) | 0.711 (inactive) | 0.0482 (inactive) | 0.441 (inactive) | -0.227 (inactive) | 0.296 (inactive) | 0.0644 (inactive) | 0.616 | -0.135 | 0.483 (inactive) | 0.78 | -0.276 | -3.17 (inactive) | 0.41 (inactive) | 0.405 (inactive)
8 | CCC(CC)C(O)C1C=CC2C(=O)N(c3ccccc3)C(=O)C2N1Nc1ccccc1F (stereo not given) | 0.85 | 0.153 (inactive) | -0.0479 (inactive) | 1.57 (inactive) | 0.67 (inactive) | -0.0886 (inactive) | -0.551 (inactive) | 0.164 (inactive) | 0.181 | 0.172 | 0.977 (inactive) | -0.243 | -0.0776 | -3.13 (inactive) | -0.121 (inactive) | -0.175 (inactive)
9 | Cc1ccc(S[C@]2(C(=O)NCC(F)(F)F)CC(=O)N(Cc3ccccc3C(F)(F)F)[C@@H]2c2ccc(CO)cc2)cc1 | -0.12 | 0.0386 (inactive) | -0.383 (inactive) | -0.631 (inactive) | 0.568 (inactive) | -0.404 (inactive) | 0.334 (inactive) | 0.2 (inactive) | -0.754 | 0.0256 | 0.859 (inactive) | 0.843 | 0.186 | -1.74 (inactive) | 0.145 (inactive) | 0.518 (inactive)
10 | CCN(CC)c1ccc(N2CC=CC34O[C@@H]5C=CCCOC(=O)C5[C@H]3C(=O)N(C(C)CO)[C@@H]4C2=O)cc1 (stereo not given in full) | 0.452 | -0.315 (inactive) | 0.172 (inactive) | -0.0558 (inactive) | 0.398 (inactive) | 0.126 (inactive) | -0.491 (inactive) | -0.693 (inactive) | 0.399 | 0.741 | 0.587 (inactive) | 0.77 | 0.479 | -6.31 (inactive) | 1.74 (inactive) | 0.865 (inactive)
